# Reference: PubChem BioAssay (Tox21)
# Unmarked numbers belong to inactive results. Records with an inconclusive call do not appear. A call without a number means that no potency is given here. Calls of active or inactive are those of the source. Unless noted, calls come from the whole dose curve; as a rule, active = well fitted curve in the direction sought with a large enough effect in the repeat runs; inconclusive = weak or mixed curves; inactive = no such curve, though single readings can be large; an effect the other way counts as inactive or inconclusive.
# Legend:
# [1] = A CellTox Green Cytotoxicity Assay to monitor cytotoxicity in HEK293 cells - 32 hour (AID 1224881); note: nearly all actives have a fitted effect of over 40% in size
# Procedure, shortened: (§1)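 Homogeneous no-lysis format: HEK293 cell suspension mixed with CellTox Green reagent, seeded, incubated 5 h at 37 C/5% CO2, then dosed by pintool with compound in DMSO.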
# [2] = A CellTox Green Cytotoxicity Assay to monitor cytotoxicity in HepG2 cells - 32 hour (AID 1224883); note: nearly all actives have a fitted effect of over 50% in size; note: potency is the fitted concentration of half-maximal effect
# Procedure, shortened: (§2)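 Fluorescent DNA-binding dye, 600 HepG2 cells/well, 5 h preincubation then compound in DMSO; same plates read at 0–40 h, 37 C.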
# [3] = A CellTox Green Cytotoxicity Assay to monitor cytotoxicity in HEK293 cells - 8 hour (AID 1224884); note: nearly all actives have a fitted effect of over 35% in size
# Procedure, shortened: as §1
# [4] = qHTS RealTime-Glo MT Cell Viability Assay in HepG2 cells - 16 hour (AID 1224885); note: nearly all actives have a fitted effect of over 50% in size
# Procedure, shortened: (§3)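 HepG2 cells (600/well) were dispensed with RealTime-Glo reagents, incubated 5 h at 37 °C, then treated with compounds in DMSO for up to 40 h. Nonlytic NanoLuc luminescence reflecting viable cells was read at each stated time point.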
# [5] = qHTS RealTime-Glo MT Cell Viability Assay in HEK293 cells - 8 hour (AID 1224887); note: top concentration of the series differs between compounds; nearly all actives have a fitted effect of over 50% in size
# Procedure, shortened: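 Measured as luminescence from the same continuously cultured HEK293 wells at successive time points (0, 8, 16, 24, 32, 40 h) after compound addition. Reagent present from seeding; dosing at 5 h; incubation 37 C.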
# [6] = A CellTox Green Cytotoxicity Assay to monitor cytotoxicity in HEK293 cells - 16 hour (AID 1224888); note: nearly all actives have a fitted effect of over 35% in size
# Procedure, shortened: as §1
# [7] = qHTS RealTime-Glo MT Cell Viability Assay in HepG2 cells - 0 hour (AID 1224889); note: nearly all actives have a fitted effect of over 50% in size
# Procedure, shortened: as §3
# [8] = A CellTox Green Cytotoxicity Assay to monitor cytotoxicity in HepG2 cells - 8 hour (AID 1224890); note: nearly all actives have a fitted effect of over 45% in size
# Procedure, shortened: as §2
# [9] = qHTS assay to identify small molecule antagonists of the estrogen receptor alpha (ER-alpha) signaling pathway using the BG1 cell line in the presence of 0.1 nM 17-beta-estradiol - cell viability counter screen (AID 1259241); note: nearly all actives have a fitted effect of over 40% in size
# Procedure, shortened: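 VM7Luc4E2 cells (endogenous full-length ER-alpha, 4xERE-luciferase), cultured 5 days in charcoal-stripped serum, exposed to compounds with 0.1 nM 17beta-estradiol (final) for 22 hr at 37C. Viability read in same wells as live-cell protease fluorescence after 30 min.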
# [10] = qHTS assay to identify small molecule antagonists of the androgen receptor (AR) signaling pathway using the MDA cell line in the presence of 0.5 nM R1881 - cell viability counter screen (AID 1259242); note: nearly all actives have a fitted effect of over 45% in size
# Procedure, shortened: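 Human breast carcinoma MDA-kb2 cells, cultured without CO2, receive compounds alongside 0.5 nM (final) R1881 agonist. After 16 hr at 37C, viability is taken as live-cell protease signal.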
# [11] = qHTS assay to identify small molecule HDAC inhibitors (AID 1259364); note: potency is the fitted concentration of half-maximal effect;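 note: wild-type HCT-116 cells with endogenous class I/II HDAC activity; nearly all actives have a fitted effect of over 45% in size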
# Procedure, shortened: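 After a 2 hr compound incubation (37C, 5% CO2), HCT-116 cells seeded at 1,500/well the day before received HDAC-Glo reagent; signal read as luminescence after 30 min at room temperature.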
# [12] = qHTS assay to identify small molecule antagonists of the sonic hedgehog signaling (Shh) pathway - cell viability counter screen (AID 1259367); note: nearly all actives have a fitted effect of over 55% in size
# Procedure, shortened: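 Cytotoxicity was assessed in parallel with Shh reporter activity by measuring live-cell protease fluorescence (CellTiter-Fluor) in NIH/3T3 cells stably carrying Gli1-Luc, treated with compound under conditioned medium stimulation for 23 hr plus 1 hr reagent incubation.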
# [13] = qHTS assay to identify small molecule agonists of the sonic hedgehog signaling (Shh) pathway (AID 1259368; calls by dose curve;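 note: NIH/3T3-derived 3T3Gli1-Luc cells carrying a stable Gli1-driven firefly luciferase reporter; series mostly up to about 92 µM; nearly all actives have a fitted effect of over 15% in size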)
# Procedure, shortened: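 Stable NIH/3T3 Gli1-Luc reporter clone; 24 hr cpd exposure after a 4 hr settling period; luminescence endpoint.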
# [14] = A CellTox Green Cytotoxicity Assay to monitor cytotoxicity in HepG2 cells - 0 hour (AID 1224882); note: nearly all actives have a fitted effect of over 35% in size
# Procedure, shortened: as §2
# [15] = qHTS RealTime-Glo MT Cell Viability Assay in HEK293 cells - 24 hour (AID 1224886)
# Procedure, shortened: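 HEK293 cells seeded with NanoLuc/prosubstrate reagent, rested 5 h at 37 C, then dosed and kept at 37 C up to 40 h. Nonlytic real-time luminescence from viable cells read at 0, 8, 16, 24, 32 and 40 h.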
# [16] = biological target: Estrogen receptor (Homo sapiens) (UniProt P03372); assay: qHTS assay to identify small molecule antagonists of the estrogen receptor alpha (ER-alpha) signaling pathway using the BG1 cell line in the presence of 0.1 nM 17-beta-estradiol (AID 1259244); note: nearly all actives have a fitted effect of over 50% in size
# Chain of Estrogen receptor (Homo sapiens) (P03372 whole entry, looked up): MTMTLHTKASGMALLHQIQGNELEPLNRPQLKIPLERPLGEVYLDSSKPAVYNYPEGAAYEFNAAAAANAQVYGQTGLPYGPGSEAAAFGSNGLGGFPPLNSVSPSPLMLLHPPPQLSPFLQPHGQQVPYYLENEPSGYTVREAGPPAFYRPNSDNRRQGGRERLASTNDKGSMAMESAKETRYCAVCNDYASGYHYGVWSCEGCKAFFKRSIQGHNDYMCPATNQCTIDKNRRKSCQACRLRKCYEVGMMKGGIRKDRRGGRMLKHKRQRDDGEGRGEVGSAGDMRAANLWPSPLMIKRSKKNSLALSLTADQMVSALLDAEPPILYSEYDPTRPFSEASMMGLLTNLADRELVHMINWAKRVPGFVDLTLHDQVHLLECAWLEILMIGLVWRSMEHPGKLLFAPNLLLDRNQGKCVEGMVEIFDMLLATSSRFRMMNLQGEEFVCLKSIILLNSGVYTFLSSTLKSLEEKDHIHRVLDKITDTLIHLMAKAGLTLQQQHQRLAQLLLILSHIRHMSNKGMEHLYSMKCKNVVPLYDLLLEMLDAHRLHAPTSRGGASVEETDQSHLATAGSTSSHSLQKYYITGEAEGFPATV
# Procedure, shortened: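 Seeding of stripped-serum-adapted VM7Luc4E2 cells, 24 h attachment, compound transfer, then 0.1 nM final 17beta-estradiol; after 22 h incubation, ONE-Glo reagent and luminescence reading.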
# [17] = qHTS assay to identify small molecule phospholipidosis (PLD) inducers (AID 1259344; active = well fitted curve in the direction sought with a large enough effect; an effect the other way counts as inactive or inconclusive)
# Procedure, shortened: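 Cells (HepG2, 900 per well) attach for 4 h, receive LipidTOX Red and compound together, incubate 24 h at 37 C, are fixed 30 min with paraformaldehyde/Hoechst, then imaged at one site per well.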
# [18] = qHTS assay to identify small molecule HDAC inhibitors - cell viability counter screen (AID 1259365)
# Procedure, shortened: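 Wild-type HCT-116 cells, 1,500/well, cultured overnight, then compound-treated 2 h at 37 C. Viability measured as ATP luminescence with CellTiter-Glo after 30 min at room temperature.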
# [19] = qHTS assay to identify small molecule agonists of the sonic hedgehog signaling (Shh) pathway - cell viability counter screen (AID 1259366); note: nearly all actives have a fitted effect of over 50% in size
# Procedure, shortened: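 NIH/3T3-derived Gli1-Luc reporter cells, 2,000 per well, received compound after 4 h and were treated about 23 h at 37C. Viability measured in the same wells by CellTiter-Fluor fluorescence after 1 h.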
SMILES,Potency [1],Potency [2],Potency [3],Potency [4],Potency [5],Potency [6],Potency [7],Potency [8],Potency [9],Potency [10],Potency [11],Potency [12],outcome [13],Potency [14],Potency [15],Potency [16],Potency [17],outcome [18],Potency [19]
Nc1nc(CC(=O)O)cs1,inactive,inactive,inactive,inactive,inactive,inactive,inactive,inactive,inactive,inactive,inactive,inactive,inactive,–,–,–,–,–,–
CC(C(=O)O)c1ccc(-c2ccccc2)c(F)c1 (centres undefined),–,54.9 µM (active),inactive,inactive,–,inactive,inactive,–,inactive,inactive,43.3 µM (active),inactive,inactive,inactive,inactive,inactive,inactive,inactive,inactive
CCCCOc1ccc(CC(=O)NO)cc1,inactive,–,inactive,inactive,–,inactive,inactive,inactive,inactive,inactive,inactive,–,inactive,–,–,–,inactive,inactive,–
O=C(c1ccc(O)cc1)c1ccc(O)cc1,–,inactive,inactive,inactive,inactive,inactive,inactive,inactive,inactive,inactive,–,–,inactive,inactive,inactive,inactive,–,inactive,inactive
O=C(O)/C=C/c1cnc[nH]1,inactive,inactive,–,inactive,inactive,inactive,inactive,inactive,inactive,inactive,inactive,inactive,inactive,–,inactive,–,–,inactive,inactive
CC(O)C1CCCCC1 (centres undefined),–,inactive,inactive,inactive,–,inactive,inactive,inactive,inactive,inactive,inactive,inactive,inactive,inactive,inactive,–,–,–,inactive
O=C(O)Cc1cc(I)c(Oc2ccc(O)c(I)c2)c(I)c1,–,inactive,inactive,inactive,inactive,inactive,–,inactive,inactive,inactive,inactive,inactive,inactive,inactive,inactive,–,inactive,–,inactive
Oc1ccc2c(c1)OCO2,inactive,inactive,–,inactive,–,inactive,inactive,inactive,inactive,inactive,inactive,inactive,inactive,–,inactive,–,–,inactive,inactive
